About 7,900 targets were measured; listed, in parts, are those with a hit and a random draw of the rest. About 0.6% of all pairs of compound and target were hits. A number with no mark means an inactive call.
What was measured:
Assay in all cases: log2 fold change, soluble protein after heating vs DMSO (PISA); higher = thermal stabilisation; K562 cells, 10 uM, 30 min; active = over 0.2 and 3.5 SD of the protein, either way, in both replicates (recomputed)
volasertib = compound: CC[C@@H]1C(=O)N(C)c2cnc(Nc3ccc(C(=O)N[C@H]4CC[C@H](N5CCN(CC6CC6)CC5)CC4)cc3OC)nc2N1C(C)C [volasertib]
In short: (§1)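 For each measurement, 10 μM compound was applied for 30 min to K562 cells at 2×10^6 cells/mL. Aliquots were heated for 3 min across 48°C-58°C, pooled, and extracted in PBS with 0.5% NP-40 at 4°C; the supernatant after 21,000xg for 90 min was soluble protein. This was quantified by TMTpro 16plex LC-MS/MS with channel sums equalised, and thermal stability was reported relative to control samples from duplicates, on a log2 fold-change scale.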

epoxomicin = compound: CC[C@H](C)[C@@H](C(=O)N[C@@H]([C@@H](C)O)C(=O)N[C@@H](CC(C)C)C(=O)[C@]1(CO1)C)NC(=O)[C@H]([C@@H](C)CC)N(C)C(=O)C [epoxomicin]
In short: as §1

[1] = compound: CCn1c(C(=O)N(C2CC2)C2CC2)cc2c3c(ncn3C)c(Nc3cc(C)n(C)n3)nc21
In short: as §1

[2] = compound: CN(C)CC(=O)Nc1ccc2[nH]c(=O)c3ccccc3c2c1
In short: as §1

[3] = compound: CN1C2=C(C3=C1C(=O)N(N=C3)CC4=CC(=CC=C4)N)SC(=C2)S(=O)C
In short: as §1

saracatinib = compound: CN1CCN(CCOc2cc(OC3CCOCC3)c3c(Nc4c(Cl)ccc5c4OCO5)ncnc3c2)CC1 [saracatinib]
In short: as §1

sotrastaurin = compound: CN1CCN(c2nc(C3=C(c4c[nH]c5ccccc45)C(=O)NC3=O)c3ccccc3n2)CC1 [sotrastaurin]
In short: as §1

alvocidib = compound: CN1CC[C@H](c2c(O)cc(O)c3c(=O)cc(-c4ccccc4Cl)oc23)[C@H](O)C1 [alvocidib]
In short: as §1

Tubastatin A = compound: CN1CCc2c(c3ccccc3n2Cc2ccc(C(=O)NO)cc2)C1 [Tubastatin A]
In short: as §1

[4] = compound: CNC(=O)C1=CC=CC=C1NC2=NC(=NC=C2Cl)NC3=C(C=C(C=C3)N4CCOCC4)OC
In short: as §1

defactinib = compound: CNC(=O)c1ccc(Nc2ncc(C(F)(F)F)c(NCc3nccnc3N(C)S(C)(=O)=O)n2)cc1 [defactinib]
In short: as §1

[5] = compound: CNc1nc(-c2ccc3c(N)n[nH]c3c2)cc(N2C[C@@H](C(=O)NC3CCCCC3)CC[C@H]2C)n1
In short: as §1

[6] = compound: COC(=O)[C@H](CCSC)NC(=O)C1=C(C=C(C=C1)NC[C@H](CS)N)C2=CC=CC=C2
In short: as §1

[7] = compound: CC[C@@H]1C(=O)N(C)c2cnc(Nc3ccc(C(=O)NC4CCN(C)CC4)cc3OC)nc2N1C1CCCC1
In short: as §1

[8] = compound: CCn1cc(-c2ccnc3[nH]c(-c4cccc(CN(C)C)c4)cc23)c(-c2ccc(NC(=O)N(C)C)cc2)n1
In short: as §1

rosiglitazone = compound: CN(CCOC1=CC=C(C=C1)C[C@H]2C(=O)NC(=O)S2)C3=CC=CC=N3 (racemic) [rosiglitazone]
In short: as §1

[9] = compound: CN1CCC(CNc2ccc3ncc(-c4cccc(OC(F)(F)F)c4)n3n2)CC1
In short: as §1

rucaparib = compound: CNCc1ccc(-c2[nH]c3cc(F)cc4c3c2CCNC4=O)cc1 [rucaparib]
In short: as §1

encorafenib = compound: COC(=O)N[C@@H](C)CNc1nccc(-c2cn(C(C)C)nc2-c2cc(Cl)cc(NS(C)(=O)=O)c2F)n1 [encorafenib]
In short: as §1

[10] = compound: CC[C@H](C)N1C=C(C2=C(C=C(C=C21)C3=CN=C(C=C3)N4CCNCC4)C(=O)NCC5=C(C=C(NC5=O)C)C)C
In short: as §1

Sequence of UniProt P18887 (P18887 whole entry, looked up): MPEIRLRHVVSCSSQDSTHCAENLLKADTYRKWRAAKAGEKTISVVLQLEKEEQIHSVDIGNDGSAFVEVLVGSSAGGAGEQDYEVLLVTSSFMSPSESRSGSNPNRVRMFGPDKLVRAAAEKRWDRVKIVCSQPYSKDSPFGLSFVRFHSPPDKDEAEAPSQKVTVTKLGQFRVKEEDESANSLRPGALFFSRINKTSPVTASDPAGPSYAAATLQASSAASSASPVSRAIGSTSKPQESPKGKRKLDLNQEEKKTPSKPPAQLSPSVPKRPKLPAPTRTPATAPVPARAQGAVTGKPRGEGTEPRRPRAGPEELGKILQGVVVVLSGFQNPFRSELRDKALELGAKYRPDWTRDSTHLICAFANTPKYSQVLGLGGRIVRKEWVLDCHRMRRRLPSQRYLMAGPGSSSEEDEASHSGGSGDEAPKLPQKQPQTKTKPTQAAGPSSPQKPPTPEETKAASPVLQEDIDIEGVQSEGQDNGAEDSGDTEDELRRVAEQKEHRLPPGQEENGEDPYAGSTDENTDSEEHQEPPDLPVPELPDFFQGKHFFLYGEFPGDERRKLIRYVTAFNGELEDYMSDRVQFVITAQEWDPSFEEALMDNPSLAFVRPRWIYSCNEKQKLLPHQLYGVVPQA
Sequence of UniProt O95857 (O95857 whole entry, looked up): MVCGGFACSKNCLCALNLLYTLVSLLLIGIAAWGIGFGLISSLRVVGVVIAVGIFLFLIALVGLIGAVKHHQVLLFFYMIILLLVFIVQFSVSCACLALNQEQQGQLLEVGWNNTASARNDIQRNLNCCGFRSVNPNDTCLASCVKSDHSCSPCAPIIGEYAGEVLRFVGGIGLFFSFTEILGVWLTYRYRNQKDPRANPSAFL
Sequence of UniProt Q9BZM6 (Q9BZM6 whole entry, looked up): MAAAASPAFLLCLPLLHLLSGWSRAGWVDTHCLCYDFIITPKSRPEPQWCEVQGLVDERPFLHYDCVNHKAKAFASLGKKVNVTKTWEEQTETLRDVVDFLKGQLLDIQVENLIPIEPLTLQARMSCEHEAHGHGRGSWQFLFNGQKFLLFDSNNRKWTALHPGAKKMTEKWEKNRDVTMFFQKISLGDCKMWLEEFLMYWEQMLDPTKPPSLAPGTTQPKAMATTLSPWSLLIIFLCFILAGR
Sequence of UniProt P36406 (P36406 whole entry, looked up): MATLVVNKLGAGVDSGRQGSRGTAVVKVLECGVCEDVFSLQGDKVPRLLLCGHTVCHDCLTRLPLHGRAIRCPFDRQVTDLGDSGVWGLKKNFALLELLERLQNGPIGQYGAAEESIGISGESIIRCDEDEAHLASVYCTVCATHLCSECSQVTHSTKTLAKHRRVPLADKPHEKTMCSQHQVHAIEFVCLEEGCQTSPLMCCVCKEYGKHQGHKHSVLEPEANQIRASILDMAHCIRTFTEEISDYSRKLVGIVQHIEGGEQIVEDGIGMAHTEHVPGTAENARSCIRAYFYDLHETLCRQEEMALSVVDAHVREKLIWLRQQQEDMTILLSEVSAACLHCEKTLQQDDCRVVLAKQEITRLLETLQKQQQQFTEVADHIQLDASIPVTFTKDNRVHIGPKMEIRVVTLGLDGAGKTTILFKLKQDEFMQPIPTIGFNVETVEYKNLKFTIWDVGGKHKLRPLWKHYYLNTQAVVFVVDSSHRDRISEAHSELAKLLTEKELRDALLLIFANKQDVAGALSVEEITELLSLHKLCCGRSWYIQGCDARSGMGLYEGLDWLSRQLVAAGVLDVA
Sequence of UniProt Q629K1 (Q629K1 whole entry, looked up): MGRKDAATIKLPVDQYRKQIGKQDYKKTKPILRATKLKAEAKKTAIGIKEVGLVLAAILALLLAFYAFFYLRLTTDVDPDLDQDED
Sequence of UniProt O00124 (O00124 whole entry, looked up): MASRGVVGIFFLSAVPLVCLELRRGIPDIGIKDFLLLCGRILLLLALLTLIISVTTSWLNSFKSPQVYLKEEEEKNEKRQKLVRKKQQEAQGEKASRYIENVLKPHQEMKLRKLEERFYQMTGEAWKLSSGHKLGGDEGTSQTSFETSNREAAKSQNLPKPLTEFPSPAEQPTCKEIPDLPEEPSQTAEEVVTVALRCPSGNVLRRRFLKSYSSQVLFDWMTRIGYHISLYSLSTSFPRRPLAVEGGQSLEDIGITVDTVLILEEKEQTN
Sequence of UniProt P57081 (P57081 whole entry, looked up): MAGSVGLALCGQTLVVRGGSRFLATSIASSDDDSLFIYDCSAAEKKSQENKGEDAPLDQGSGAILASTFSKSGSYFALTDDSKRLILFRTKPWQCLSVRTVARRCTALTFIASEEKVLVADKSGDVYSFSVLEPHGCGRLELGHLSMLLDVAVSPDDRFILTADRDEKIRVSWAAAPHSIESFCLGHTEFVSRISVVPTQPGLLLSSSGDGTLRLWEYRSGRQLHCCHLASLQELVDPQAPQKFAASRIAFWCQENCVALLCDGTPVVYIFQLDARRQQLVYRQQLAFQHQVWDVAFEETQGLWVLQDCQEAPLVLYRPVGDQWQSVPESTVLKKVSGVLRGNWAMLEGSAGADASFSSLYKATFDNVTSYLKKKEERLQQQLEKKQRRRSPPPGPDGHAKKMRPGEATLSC
Sequence of UniProt Q8IWA0 (Q8IWA0 whole entry, looked up): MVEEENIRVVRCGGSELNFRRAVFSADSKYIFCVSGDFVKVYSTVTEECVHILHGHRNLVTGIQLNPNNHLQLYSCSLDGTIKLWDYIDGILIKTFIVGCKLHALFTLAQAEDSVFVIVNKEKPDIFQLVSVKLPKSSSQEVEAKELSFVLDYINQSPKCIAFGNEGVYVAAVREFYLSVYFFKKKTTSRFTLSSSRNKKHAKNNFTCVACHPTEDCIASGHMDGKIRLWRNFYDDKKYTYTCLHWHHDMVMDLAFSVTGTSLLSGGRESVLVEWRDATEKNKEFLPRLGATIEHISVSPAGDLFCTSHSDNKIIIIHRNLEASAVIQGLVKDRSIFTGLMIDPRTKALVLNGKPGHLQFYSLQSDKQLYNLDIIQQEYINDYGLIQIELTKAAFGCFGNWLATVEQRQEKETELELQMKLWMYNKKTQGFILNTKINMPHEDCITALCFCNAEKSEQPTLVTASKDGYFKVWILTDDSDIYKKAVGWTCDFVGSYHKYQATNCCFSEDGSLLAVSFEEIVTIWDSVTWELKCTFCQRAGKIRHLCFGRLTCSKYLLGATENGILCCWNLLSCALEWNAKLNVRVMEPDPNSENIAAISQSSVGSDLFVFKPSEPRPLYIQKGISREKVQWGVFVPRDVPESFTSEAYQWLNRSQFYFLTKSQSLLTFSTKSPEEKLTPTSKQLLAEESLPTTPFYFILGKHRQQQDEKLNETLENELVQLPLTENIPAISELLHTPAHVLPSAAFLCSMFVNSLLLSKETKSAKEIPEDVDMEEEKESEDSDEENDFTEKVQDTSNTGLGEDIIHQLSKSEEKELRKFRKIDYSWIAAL
Sequence of UniProt Q6PID6 (Q6PID6 whole entry, looked up): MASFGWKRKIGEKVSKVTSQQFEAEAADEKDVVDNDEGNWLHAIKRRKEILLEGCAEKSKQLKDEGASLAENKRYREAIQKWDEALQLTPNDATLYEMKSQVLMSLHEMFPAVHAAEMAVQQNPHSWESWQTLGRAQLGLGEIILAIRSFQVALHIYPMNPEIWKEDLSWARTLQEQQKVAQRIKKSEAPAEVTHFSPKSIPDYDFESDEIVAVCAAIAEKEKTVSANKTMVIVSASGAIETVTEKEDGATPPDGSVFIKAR
Sequence of UniProt Q86UV5 (Q86UV5 whole entry, looked up): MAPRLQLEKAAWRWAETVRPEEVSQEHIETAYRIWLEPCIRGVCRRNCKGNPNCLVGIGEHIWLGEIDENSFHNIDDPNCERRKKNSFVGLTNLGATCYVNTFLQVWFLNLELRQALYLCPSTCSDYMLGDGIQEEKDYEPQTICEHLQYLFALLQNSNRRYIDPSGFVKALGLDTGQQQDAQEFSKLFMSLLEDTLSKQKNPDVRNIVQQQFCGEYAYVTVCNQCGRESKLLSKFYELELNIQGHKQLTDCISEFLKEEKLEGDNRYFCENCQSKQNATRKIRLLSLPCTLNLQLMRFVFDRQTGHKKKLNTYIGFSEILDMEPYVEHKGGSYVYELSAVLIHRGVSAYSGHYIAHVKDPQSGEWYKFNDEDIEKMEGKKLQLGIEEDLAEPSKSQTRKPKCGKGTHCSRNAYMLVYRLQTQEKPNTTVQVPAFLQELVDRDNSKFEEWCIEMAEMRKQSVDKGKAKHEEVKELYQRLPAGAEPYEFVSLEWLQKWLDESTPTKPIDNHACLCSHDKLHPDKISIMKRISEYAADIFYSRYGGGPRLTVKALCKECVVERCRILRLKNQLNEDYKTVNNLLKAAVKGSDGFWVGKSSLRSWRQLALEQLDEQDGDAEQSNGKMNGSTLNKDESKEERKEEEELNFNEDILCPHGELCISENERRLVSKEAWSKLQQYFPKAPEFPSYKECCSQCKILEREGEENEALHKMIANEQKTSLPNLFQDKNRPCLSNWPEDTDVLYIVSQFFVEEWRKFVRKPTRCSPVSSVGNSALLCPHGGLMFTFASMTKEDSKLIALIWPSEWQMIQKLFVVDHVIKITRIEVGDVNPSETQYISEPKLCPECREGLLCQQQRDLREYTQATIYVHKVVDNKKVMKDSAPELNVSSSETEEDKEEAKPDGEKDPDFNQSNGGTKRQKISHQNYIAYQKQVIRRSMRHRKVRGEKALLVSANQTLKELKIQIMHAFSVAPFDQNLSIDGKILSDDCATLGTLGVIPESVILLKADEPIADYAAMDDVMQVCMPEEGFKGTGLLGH

Target | log2 fold change (volasertib) | log2 fold change (epoxomicin) | log2 fold change [1] | log2 fold change [2] | log2 fold change [3] | log2 fold change (saracatinib) | log2 fold change (sotrastaurin) | log2 fold change (alvocidib) | log2 fold change (Tubastatin A) | log2 fold change [4] | log2 fold change (defactinib) | log2 fold change [5] | log2 fold change [6] | log2 fold change [7] | log2 fold change [8] | log2 fold change (rosiglitazone) | log2 fold change [9] | log2 fold change (rucaparib) | log2 fold change (encorafenib) | log2 fold change [10]
ULBP1 (UniProt Q9BZM6) | -0.178 | 0.152 | -0.013 | -0.019 | 0.007 | -0.027 | -0.175 | 0.005 | 0.016 | -0.096 | 0.064 | 0.07 | 0.048 |  |  |  |  |  |  | 
TTC33 (UniProt Q6PID6) | -0.027 | 0.049 | 0.012 | -0.075 | -0.048 | -0.103 | 0.009 | 0.041 |  | 0.012 | 0.013 | -0.152 | 0.054 | 0.038 | -0.449 (active) | 0.035 | 0.138 | -0.008 | -0.014 | 
TTC26 |  |  |  | -0.088 |  |  |  |  | -0.033 |  | 0.265 |  | 0.144 |  |  | 0.068 |  |  |  | 
UBE3B (UniProt Q7Z3V4) | -0.554 (active) | -0.023 |  |  | -0.007 | -0.028 | 0.005 | 0.122 | 0.128 |  |  | -0.032 |  |  |  | 0.179 |  |  |  | 0.088
UBXN8 (UniProt O00124) | -0.179 | 0.073 |  | -0.051 | 0.147 | -0.054 | 0.027 | 0.102 | -0.144 |  | 0.065 | -0.112 | -0.095 | 0.081 | -0.039 | 0.259 | -0.297 | -0.568 (active) | 0.094 | 
TRIM23 (UniProt P36406) |  |  | -0.059 | 0.025 | -0.116 | 0.033 | 0.075 | -0.034 | 0.032 | -0.049 | -0.004 | 0.035 | -0.039 | 0.013 | -0.089 | -0.231 | -0.228 | 0.057 | 0.012 | 0.049
TRIQK (UniProt Q629K1) |  | -0.02 |  |  | -0.04 | -0.014 | -0.112 | 0.011 | -0.094 |  |  | -0.045 |  |  |  | 0.039 |  |  |  | 
USP48 (UniProt Q86UV5) |  |  | -0.045 |  |  |  | -0.123 |  |  | -0.045 |  |  |  | -0.159 |  | 0.101 |  | -0.102 | 0.318 | 0.059
TSC2 (UniProt P49815) | -0.23 | -0.01 | -0.295 |  |  |  | -0.085 | -0.134 | 0.437 | -0.603 |  |  |  | -0.062 | 0.016 | -0.052 | -0.041 | -0.097 | 0.042 | 
XRCC1 (UniProt P18887) |  | -0.1 | -0.09 |  | -0.192 | 0.008 | -0.264 | -0.029 | 0.055 | 0.05 |  | 0.148 |  |  | 0.006 |  | -0.239 |  |  | 
TSPAN13 (UniProt O95857) | 0.098 | -0.148 | 0.097 | 0.512 (active) | -0.036 | -0.055 | 0.044 | -0.305 | -0.11 | 0.054 | -0.104 | -0.029 | -0.291 |  | -0.098 | 0 | -0.003 |  |  | -0.083
WDR4 isoform 3 (UniProt P57081) |  | 0.017 |  |  |  |  | 0.098 |  |  |  |  |  |  |  | -0.044 | 0.142 | -0.036 |  |  | 
UBAP2L (UniProt F8W726) | -0.002 |  | 0.008 |  |  |  |  |  | -0.039 | -0.05 |  |  |  | 0.077 | 0.025 | 0.123 | -0.027 | -0.006 | -0.021 | -0.094
WDR75 (UniProt Q8IWA0) | -0.153 | -0.156 |  | -0.073 | 0.166 | -0.109 |  | 0.147 | 0.173 |  | 0.144 | 0.162 | -0.197 |  |  | -0.061 |  |  |  | -0.041

— the supplement of paper PMC10849652
